Where “and” joins values, the source holds several entries; their conditions need not be identical. Identical values can stand only once. Inconclusive results are not listed. Where a call stands in place of a potency, no number is given. Calls of active or inactive are those of the source. Unless noted, calls come from the whole dose curve; as a rule, active = well fitted curve in the direction sought with a large enough effect; inconclusive = small, poorly fitted or top-dose-only effect, or another doubt; inactive = no such curve, though single readings can be large; an effect the other way counts as inactive or inconclusive.
What was measured:
[1] = target: ATP-dependent 6-phosphofructokinase (Trypanosoma brucei brucei) (UniProt O15648); experiment: qHTS Assay to Find Inhibitors of T. brucei phosphofructokinase: hit validation (AID 492961); note: potency is the fitted concentration of half-maximal effect; settings: T. brucei PFK, ADP-Glo luminescence; series mostly up to 51.4 µM
ATP-dependent 6-phosphofructokinase (Trypanosoma brucei brucei), sequence (O15648 whole entry, looked up): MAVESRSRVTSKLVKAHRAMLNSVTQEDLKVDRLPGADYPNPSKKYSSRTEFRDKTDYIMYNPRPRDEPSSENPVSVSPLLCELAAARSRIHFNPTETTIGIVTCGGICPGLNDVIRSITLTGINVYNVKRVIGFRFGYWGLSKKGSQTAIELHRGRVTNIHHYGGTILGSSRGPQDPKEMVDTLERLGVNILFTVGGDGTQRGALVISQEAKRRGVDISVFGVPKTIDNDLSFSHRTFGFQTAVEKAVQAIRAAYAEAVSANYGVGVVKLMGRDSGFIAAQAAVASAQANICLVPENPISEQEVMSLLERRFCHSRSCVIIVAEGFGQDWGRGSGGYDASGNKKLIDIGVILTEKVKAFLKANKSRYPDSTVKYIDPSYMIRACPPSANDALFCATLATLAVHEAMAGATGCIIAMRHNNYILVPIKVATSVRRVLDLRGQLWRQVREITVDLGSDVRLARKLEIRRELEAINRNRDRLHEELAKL
Procedure, shortened: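 Inhibition of parasite PFK is measured as reduced ADP formation, quantified via luciferase after ATP depletion. Assay used 0.1 mM ATP, 0.5 mM F6P, 1.25 nM enzyme, 45 min incubation.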

[2] = Validation screen for small molecules that induce genotoxicity in human embryonic kidney (HEK293T) cells expressing luciferase-tagged ELG1 (AID 493106); settings: luminescence; series mostly up to 46.1 µM
Procedure, shortened: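 Cells were dispensed at 2,000 per well, then 23 nL compound or DMSO was pinned in. After 16 hr at 37 °C and 5% CO2, ONE-Glo reagent was added. Luciferase activity was measured following 30 min at room temperature.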

[3] = target: ATPase family AAA domain-containing protein 5 (Homo sapiens) (UniProt Q96QE3); experiment: Validation screen for small molecules that inhibit ELG1-dependent DNA repair in human embryonic kidney (HEK293T) cells expressing luciferase-tagged ELG1 (AID 493107); settings: HEK293T ELG1-luciferase level, luminescence, 5-fluorouridine co-treatment, 16 h; series mostly up to 46.1 µM;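 note: cells co-treated with the DNA-damaging agent 5-fluorouridine alongside compound; inhibitors lower the ELG1-luciferase luminescence signal; nearly all actives have a fitted effect of over 70% in size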
ATPase family AAA domain-containing protein 5 (Homo sapiens), sequence (Q96QE3 whole entry, looked up, the tested form may be a part): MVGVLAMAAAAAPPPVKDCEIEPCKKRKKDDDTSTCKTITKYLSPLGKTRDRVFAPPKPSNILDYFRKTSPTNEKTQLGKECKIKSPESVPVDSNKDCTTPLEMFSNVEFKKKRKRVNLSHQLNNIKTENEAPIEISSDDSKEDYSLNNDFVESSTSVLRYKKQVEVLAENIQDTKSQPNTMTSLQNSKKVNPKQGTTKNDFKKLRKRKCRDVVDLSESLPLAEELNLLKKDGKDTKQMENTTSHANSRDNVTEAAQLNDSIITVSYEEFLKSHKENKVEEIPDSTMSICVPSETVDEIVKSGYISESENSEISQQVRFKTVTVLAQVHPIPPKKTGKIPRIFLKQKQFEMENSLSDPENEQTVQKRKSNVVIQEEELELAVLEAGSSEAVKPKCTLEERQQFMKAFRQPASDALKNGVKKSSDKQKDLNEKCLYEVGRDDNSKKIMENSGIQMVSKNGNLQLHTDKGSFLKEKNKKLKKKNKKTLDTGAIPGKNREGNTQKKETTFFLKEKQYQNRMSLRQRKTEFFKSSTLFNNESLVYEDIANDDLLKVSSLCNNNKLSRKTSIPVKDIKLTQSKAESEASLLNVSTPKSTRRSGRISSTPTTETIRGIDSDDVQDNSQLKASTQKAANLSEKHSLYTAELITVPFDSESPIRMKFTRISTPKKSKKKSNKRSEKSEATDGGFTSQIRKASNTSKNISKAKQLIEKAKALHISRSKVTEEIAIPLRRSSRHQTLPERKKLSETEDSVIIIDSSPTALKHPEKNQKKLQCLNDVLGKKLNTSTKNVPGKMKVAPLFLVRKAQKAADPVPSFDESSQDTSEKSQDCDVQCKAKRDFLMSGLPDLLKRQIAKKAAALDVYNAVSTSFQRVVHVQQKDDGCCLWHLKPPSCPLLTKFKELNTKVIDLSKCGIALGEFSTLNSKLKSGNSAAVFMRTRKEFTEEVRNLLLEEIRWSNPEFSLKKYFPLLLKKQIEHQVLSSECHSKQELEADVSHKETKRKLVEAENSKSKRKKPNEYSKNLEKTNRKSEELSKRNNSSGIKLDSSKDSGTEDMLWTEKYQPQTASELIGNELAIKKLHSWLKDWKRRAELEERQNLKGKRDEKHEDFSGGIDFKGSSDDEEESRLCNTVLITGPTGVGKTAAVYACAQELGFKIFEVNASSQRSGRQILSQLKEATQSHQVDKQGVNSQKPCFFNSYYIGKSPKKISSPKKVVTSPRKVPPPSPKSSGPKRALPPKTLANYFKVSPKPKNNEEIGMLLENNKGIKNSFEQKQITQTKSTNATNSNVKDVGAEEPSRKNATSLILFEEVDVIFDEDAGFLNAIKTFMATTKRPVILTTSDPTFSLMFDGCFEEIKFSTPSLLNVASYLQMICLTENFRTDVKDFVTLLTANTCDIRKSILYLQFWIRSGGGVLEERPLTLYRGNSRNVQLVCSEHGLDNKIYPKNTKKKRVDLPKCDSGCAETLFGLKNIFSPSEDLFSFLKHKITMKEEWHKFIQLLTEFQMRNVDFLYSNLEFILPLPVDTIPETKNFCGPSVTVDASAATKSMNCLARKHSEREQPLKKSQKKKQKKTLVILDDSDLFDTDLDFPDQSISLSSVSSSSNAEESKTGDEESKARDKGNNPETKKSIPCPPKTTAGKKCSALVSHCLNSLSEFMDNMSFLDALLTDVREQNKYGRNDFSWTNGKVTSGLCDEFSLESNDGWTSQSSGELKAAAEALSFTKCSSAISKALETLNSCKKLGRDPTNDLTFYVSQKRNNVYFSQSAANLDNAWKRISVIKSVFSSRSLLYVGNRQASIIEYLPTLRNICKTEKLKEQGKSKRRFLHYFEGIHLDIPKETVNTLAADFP
Procedure, shortened: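 Cells are dispensed in 1536-well format, then 5-fluorouridine and compound are pinned in. After a 16 hr incubation at 37 °C and 5% CO2, ONE-Glo is added and luciferase measured on a CCD imager.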

[4] = target: Thyrotropin-releasing hormone receptor (Homo sapiens) (UniProt P34981); experiment: qHTS for Small Molecule Agonists and Allosteric Enhancers of Human TRH Receptor: Validation Screen for Agonists (AID 493127;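 active = calcium activation more than 3 SD above the typical response in the agonist read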;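 note: intracellular calcium rise by fluo-8 fluorescence before TRH EC20 addition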); settings: TRH receptor agonist cell assay; at 2 µM; stronger effect = higher value
Thyrotropin-releasing hormone receptor (Homo sapiens), sequence (P34981 whole entry, looked up): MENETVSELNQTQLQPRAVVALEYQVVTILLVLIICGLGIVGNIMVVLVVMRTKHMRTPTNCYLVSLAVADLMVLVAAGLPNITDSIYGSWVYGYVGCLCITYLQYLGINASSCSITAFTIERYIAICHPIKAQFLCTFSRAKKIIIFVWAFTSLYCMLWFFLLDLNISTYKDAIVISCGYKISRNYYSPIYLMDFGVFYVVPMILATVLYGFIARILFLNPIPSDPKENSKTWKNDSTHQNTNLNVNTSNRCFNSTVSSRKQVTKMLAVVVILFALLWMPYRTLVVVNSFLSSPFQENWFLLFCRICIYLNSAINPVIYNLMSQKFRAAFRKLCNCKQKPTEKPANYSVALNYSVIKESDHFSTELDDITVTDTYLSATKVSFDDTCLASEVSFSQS
Procedure, shortened: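 Compounds are added by online pintool to dye-loaded TRHR cells while fluorescence is recorded every second. A rise in calcium signal during the agonist read marks activation; a later 10 nM TRH addition (EC20) serves the separate enhancer mode.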

[5] = Nrf2 qHTS screen for inhibitors: Validation (AID 493153; active = well fitted inhibition curve with a large enough effect in the main read-out, with a control signal flat, not every such curve was filed as active); settings: A549 ARE-Fluc reporter, 18-24 h; Potency: luciferase luminescence; viability change: measured here: cytotoxicity max response; luciferase luminescence, at 46.1 µM (top of the series)
Procedure, shortened: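 A549 ARE_Fluc, 5% FBS OPTI-MEM; cpd titration, 18-24 h, 37°C/5% CO2. Read 1: CellTiter-Fluor (Ex 405/Em 525), cytotox. Read 2: luciferase lum, Nrf2 activity.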

[6] = qHTS for Inhibitors of Cell Surface uPA Generation: Validation Assay (AID 493164); settings: mouse cells, plasminogen activation; series mostly up to 38.3 µM;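 note: RAW 264.7 macrophage cells exposed to compound for 18 h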
Procedure, shortened: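 ATP-Lite luminescence read-out: ATP remains high when uPA activity-dependent LF translocation into the cytoplasm is blocked. RAW 264.7 cells, 18 h compound exposure at 37 C; 7-point titration, 2.45 nM to 38.3 uM final.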

[7] = target: Galactokinase (Homo sapiens) (UniProt P51570); experiment: qHTS Validation Assay for Inhibitors of Human Galactokinase (GALK) (AID 493189); settings: purified human GALK enzyme activity, qHTS 7-point titration; series mostly up to 57.5 µM; note: potency is the fitted concentration of half-maximal effect
Galactokinase (Homo sapiens), sequence (P51570 whole entry, looked up): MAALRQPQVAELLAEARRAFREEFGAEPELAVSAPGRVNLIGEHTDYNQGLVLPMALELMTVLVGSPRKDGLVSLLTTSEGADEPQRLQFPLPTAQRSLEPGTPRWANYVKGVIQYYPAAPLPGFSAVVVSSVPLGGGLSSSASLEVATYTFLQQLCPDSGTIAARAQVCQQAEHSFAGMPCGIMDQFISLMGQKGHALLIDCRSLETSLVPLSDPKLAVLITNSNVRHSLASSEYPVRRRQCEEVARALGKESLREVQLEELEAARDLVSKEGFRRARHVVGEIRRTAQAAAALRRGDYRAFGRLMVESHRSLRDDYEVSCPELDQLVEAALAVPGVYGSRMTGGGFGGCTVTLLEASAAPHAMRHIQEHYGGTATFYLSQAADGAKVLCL
Procedure, shortened: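 5 nM GALK / 100 uM galactose / 35 uM ATP, 20 mM HEPES pH8.0, 5 mM MgCl2, 60 mM NaCl, 1 mM DTT, 0.01% BSA (final). RT 1 h; Kinase-Glo Plus luminescence.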

[8] = Validation screen for small molecules that induce DNA re-replication in SW480 colon adenocarcinoma cells (AID 504364); settings: DNA re-replication phenotype (high-content imaging); series mostly up to 46.1 µM
Procedure, shortened: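 Image-based qHTS: compounds were incubated with SW480 cells for 48 hr, nuclei stained with Hoechst, and per-nucleus fluorescence intensity scanned to flag cells with excess DNA content.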

[9] = target: Tyrosyl-DNA phosphodiesterase 1 (Homo sapiens) (UniProt Q9NUW8); experiment: Confirmation Assay for Inhibitors of Tyrosyl-DNA Phosphodiesterase (TDP1) (AID 489007); settings: recombinant human TDP1 enzymatic activity, dose-response; note: potency is the fitted concentration of half-maximal effect; nearly all actives have a fitted effect of over 40% in size
Tyrosyl-DNA phosphodiesterase 1 (Homo sapiens), sequence (Q9NUW8 whole entry, looked up): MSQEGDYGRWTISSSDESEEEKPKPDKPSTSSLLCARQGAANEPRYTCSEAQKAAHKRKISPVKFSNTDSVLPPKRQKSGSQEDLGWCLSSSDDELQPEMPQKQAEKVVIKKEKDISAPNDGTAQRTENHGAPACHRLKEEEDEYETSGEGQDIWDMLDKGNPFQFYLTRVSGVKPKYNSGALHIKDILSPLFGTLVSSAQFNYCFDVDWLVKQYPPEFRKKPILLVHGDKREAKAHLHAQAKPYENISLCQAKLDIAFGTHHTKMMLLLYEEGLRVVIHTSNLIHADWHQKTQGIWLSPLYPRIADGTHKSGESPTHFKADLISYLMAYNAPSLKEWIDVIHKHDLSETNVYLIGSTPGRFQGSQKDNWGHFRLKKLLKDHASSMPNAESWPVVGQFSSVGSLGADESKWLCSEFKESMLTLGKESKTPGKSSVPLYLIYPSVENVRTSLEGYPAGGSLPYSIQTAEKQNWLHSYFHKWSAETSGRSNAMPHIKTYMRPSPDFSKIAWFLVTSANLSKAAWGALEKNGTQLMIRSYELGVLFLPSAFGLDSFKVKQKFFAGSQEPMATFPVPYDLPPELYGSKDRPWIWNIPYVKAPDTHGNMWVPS
Procedure, shortened: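 Compounds are preincubated 15 min at room temperature with 1 nM recombinant human Tdp1. The reaction starts on adding 15 nM FITC-phosphotyrosine DNA substrate, runs 5 min, and is detected by AlphaScreen beads after 10 min.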

[10] = target: D(1A) dopamine receptor (Homo sapiens) (UniProt P21728); experiment: HTS Assay for Allosteric Agonists of the Human D1 Dopamine Receptor: Primary Screen for Antagonists (AID 488983); settings: D1 receptor cell assay, antagonist mode, qHTS titration; series mostly up to 41.8 µM;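 note: calcium flux response to an EC80 dopamine challenge measured with no-wash dye; nearly all actives have a fitted effect of over 65% in size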
D(1A) dopamine receptor (Homo sapiens), sequence (P21728 whole entry, looked up): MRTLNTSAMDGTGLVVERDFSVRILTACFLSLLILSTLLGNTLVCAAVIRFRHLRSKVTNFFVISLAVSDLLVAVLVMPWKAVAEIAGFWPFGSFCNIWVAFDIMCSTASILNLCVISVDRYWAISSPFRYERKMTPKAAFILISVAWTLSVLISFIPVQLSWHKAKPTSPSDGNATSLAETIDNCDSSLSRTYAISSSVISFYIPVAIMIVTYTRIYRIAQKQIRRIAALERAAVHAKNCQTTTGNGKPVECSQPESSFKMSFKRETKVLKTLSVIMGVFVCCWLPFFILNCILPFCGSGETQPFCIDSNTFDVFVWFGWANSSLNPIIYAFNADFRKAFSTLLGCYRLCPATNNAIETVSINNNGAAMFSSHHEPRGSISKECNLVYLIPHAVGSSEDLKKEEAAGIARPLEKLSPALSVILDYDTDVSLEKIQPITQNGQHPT
Procedure, shortened: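 Kinetic fluorescence at 1 cycle/sec tracked intracellular calcium in force-coupled, tetracycline-inducible HEK293 T-REx D1 cells. Loss of response to an EC80 dopamine dose, given 180 s after compound, marked antagonists.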

Row | SMILES | Potency [1] | Potency [2] | Potency [3] | activation [4] | Potency [5] | viability change [5] | outcome [6] | Potency [7] | Potency [8] | Potency [9] | Potency [10]
1 | CN(C)C(=N)N=C(N)N | inactive | – | – | – | – | – | – | – | – | – | –
2 | COc1nc(C)nc(Cl)c1NC1=NCCN1 | inactive | inactive | inactive | 0.688% (inactive) | inactive | 4.38% | inactive | inactive | inactive | – | –
3 | OCCN1CCN(CCCN2c3ccccc3Sc3ccc(C(F)(F)F)cc32)CC1 | – | inactive | inactive | 1.88% (inactive) | inactive | 1.55% | inactive | inactive | inactive | – | –
4 | CS(=O)(=O)Nc1ccc([N+](=O)[O-])cc1Oc1ccccc1 | inactive | inactive | inactive | 1% (inactive) | – | – | – | – | inactive | 8.91 µM (active) | –
5 | CC(C)(C)C(=O)Oc1ccc(S(=O)(=O)Nc2ccccc2C(=O)NCC(=O)O)cc1 | inactive | – | – | – | – | – | – | – | – | – | –
6 | CC1COc2c(N3CCN(C)CC3)c(F)cc3c(=O)c(C(=O)O)cn1c23 (centres undefined) | – | inactive | inactive | 1% (inactive) | inactive | 6.09% | inactive | inactive | inactive | – | –
7 | Cc1ccc(-c2cc(C(F)(F)F)nn2-c2ccc(S(N)(=O)=O)cc2)cc1 | inactive | – | – | – | – | – | – | – | – | – | –
8 | COc1cc2c(c(OC)c1OC)-c1ccc(OC)c(=O)cc1[C@@H](NC(C)=O)CC2 | inactive | – | inactive | 0% (inactive) | – | – | inactive | inactive | – | – | –
9 | CC(C(=O)O)c1cccc(C(=O)c2ccccc2)c1 (centres undefined) | – | inactive | inactive | 1.12% (inactive) | inactive | -3.76% | inactive | inactive | inactive | – | –
10 | NCCc1cnc[nH]1 | – | inactive | inactive | 1.06% (inactive) | inactive | 1.05% | inactive | inactive | inactive | – | –
11 | COc1ccccc1OCC(O)CN1CCN(CC(=O)Nc2c(C)cccc2C)CC1 (centres undefined) | – | inactive | inactive | 0.375% (inactive) | inactive | -3.01% | inactive | inactive | inactive | – | –
12 | Cc1ccc(C(=O)Nc2ccc(S(=O)(=O)O)c3cc(S(=O)(=O)O)cc(S(=O)(=O)O)c23)cc1NC(=O)c1cccc(NC(=O)Nc2cccc(C(=O)Nc3cc(C(=O)Nc4ccc(S(=O)(=O)O)c5cc(S(=O)(=O)O)cc(S(=O)(=O)O)c45)ccc3C)c2)c1 | 7.08 µM (active) | inactive | inactive | 0.688% (inactive) | inactive | -15.2% | inactive | 17.8 µM (active) | inactive | 2.51 µM (active) and 5.62 µM (active) and 1.26 µM (active) | –
13 | COc1ccccc1N1CCN(CC(O)COc2cccc3ccccc23)CC1 (centres undefined) | – | inactive | – | – | inactive | -28.8% | inactive | inactive | inactive | – | inactive
14 | CC1(CN2CCC(n3c(=O)[nH]c4ccccc43)CC2)OCc2ccccc2-n2cccc21 (centres undefined) | inactive | – | – | – | – | – | – | – | – | – | –
15 | CN(C)c1nc(N(C)C)nc(N(C)C)n1 | inactive | inactive | inactive | 0.188% (inactive) | inactive | 0% | inactive | inactive | inactive | – | –
16 | CCOC(=O)C(C)(C)Oc1ccc(Cl)cc1 | – | inactive | inactive | -8.94% (inactive) | inactive | -5.48% | inactive | inactive | inactive | – | –
17 | NC(=O)OCC(COC(N)=O)c1ccccc1 | – | inactive | inactive | 0.5% (inactive) | inactive | 2.5% | inactive | inactive | inactive | – | –
18 | Clc1ccc2c(c1)C(N1CCNCC1)=Nc1ccccc1O2 | – | inactive | inactive | 4.19% (inactive) | – | – | inactive | inactive | inactive | – | –
19 | NC12CC3CC(CC(C3)C1)C2 | – | inactive | inactive | – | – | – | inactive | – | inactive | – | –
20 | CN1CCN(CCCN2c3ccccc3Sc3ccc(Cl)cc32)CC1 | – | inactive | inactive | – | – | – | inactive | inactive | – | – | –
21 | CCCNCC(O)COc1ccccc1C(=O)CCc1ccccc1 (centres undefined) | – | inactive | inactive | 4% (inactive) | – | – | inactive | inactive | inactive | – | –
22 | Cn1c(=O)c2[nH]cnc2n(C)c1=O | – | – | inactive | 0.688% (inactive) | inactive | 0.231% | inactive | inactive | inactive | – | –
23 | Cc1cnc(C(=O)NCCc2ccc(S(=O)(=O)NC(=O)NC3CCCCC3)cc2)cn1 | – | inactive | – | – | inactive | -0.248% | inactive | – | inactive | – | –
24 | O=c1[nH]cc(F)c(=O)[nH]1 | – | – | inactive | 0.812% (inactive) | – | – | inactive | inactive | inactive | – | –
25 | CN(C)C(=O)C(CCN1CCC(O)(c2ccc(Cl)cc2)CC1)(c1ccccc1)c1ccccc1 | – | – | inactive | 17% (inactive) | – | – | inactive | inactive | – | – | –
26 | CN1CCC(=C2c3ccccc3C=Cc3ccccc32)CC1 | – | inactive | inactive | – | inactive | 17% | inactive | inactive | inactive | – | –
